D2 ag-1 – activates the human D2 dopamine receptor. P14416. DiscoveRx PathHunter D2 beta-arrestin, luminescence, 90 min; 100% = 57 uM dopamine signal. activation, % (concentration not given with the values). 360,000 compounds, 0.084% hits. AID 624465; in the data active = activation above about 40%; inconclusive = between about 15% and that limit
Target sequence (P14416 whole entry, looked up): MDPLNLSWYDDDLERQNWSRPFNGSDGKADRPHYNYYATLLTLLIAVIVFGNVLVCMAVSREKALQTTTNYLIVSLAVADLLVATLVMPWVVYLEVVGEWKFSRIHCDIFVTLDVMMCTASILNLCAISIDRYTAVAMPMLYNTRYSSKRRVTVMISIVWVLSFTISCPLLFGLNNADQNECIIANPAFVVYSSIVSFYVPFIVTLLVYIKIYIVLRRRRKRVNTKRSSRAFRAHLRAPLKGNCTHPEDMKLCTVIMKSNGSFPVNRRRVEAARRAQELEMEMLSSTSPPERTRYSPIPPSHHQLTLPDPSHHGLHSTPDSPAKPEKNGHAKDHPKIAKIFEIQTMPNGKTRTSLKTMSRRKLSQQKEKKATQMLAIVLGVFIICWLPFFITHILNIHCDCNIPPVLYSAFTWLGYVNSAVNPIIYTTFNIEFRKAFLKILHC
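Agonist mode: compounds alone added to overnight-plated D2 PathHunter cells for 90 min at 37 C, with 57 uM final dopamine (EC100) defining full response. Beta-arrestin recruitment detected by chemiluminescent reagent, read after 1 h at ambient temperature.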
B2AR arrestin – recruits beta-arrestin to the human beta2-adrenergic receptor; P07550; beta-arrestin recruitment to beta2AR, cell-based reporter; Potency, µM (titrated, usually from 46.1 µM), for inactives: at the highest dose activation, usual class: activators; 330,000 compounds, 0.02% hits; AID 492947; active = well fitted activation curve with a large enough effect; inconclusive = small, poorly fitted or top-dose-only effect;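 note: potency is the fitted concentration of half-maximal effect; 0% = DMSO controls and full agonism = EC100 isoproterenol or metaproterenol; nearly all actives have a fitted effect of over 65% in size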
D2 ag-2 – activates the human D2 dopamine receptor; P14416; HEK293 T-REx D2 cells, calcium flux agonist mode; activation, % at 2 µM; 340,000 compounds, 0.53% hits; AID 485358;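 active = activation over 3 SD above normal in the single-dose calcium agonist read, cut at about 30% in these data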; note: 0% is about no effect
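In this primary screen, compounds producing a positive calcium signal within 180 s of addition to tetracycline-induced, force-coupled HEK293 Trex D2 cells are flagged; cells are dye-loaded with a no-wash calcium kit beforehand.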
D2 PAM-1 – D2 dopamine receptor (human) potentiation; P14416; HEK293 T-REx D2, calcium flux, EC20 dopamine potentiation; potentiation, % at 10 µM; 340,000 compounds, 0.34% hits; AID 485347;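 active = potentiation over 3 SD above the plate norm, cut at about 30% in these data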; note: 0% is about no effect
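Tetracycline-induced Hek293 Trex D2 cells, force-coupled to calcium, loaded with no-wash calcium dye. Compound added with 180 s kinetic read for agonism, then EC20 dopamine and a further 180 s read for potentiation.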
D2 antag – antagonists of human D2 dopamine receptor; P14416; HEK293 TREx D2 cells, calcium flux, dopamine EC80; inhibition, % at 10 µM; 340,000 compounds, 2% hits; in the data active = inhibition above about 30%; inactive = below that, where a call was filed; note: 0% is about no effect
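Dopamine at EC80 is the agonist stimulus; test compounds precede it by 180 s. Calcium flux read kinetically in a force-coupled, inducible HEK293 T-REx D2 cell line.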
D2 PAM-2 – human D2 receptor positive allosteric modulation | P14416 | DiscoveRx D2 beta-arrestin cells, luminescence, 90 min; 100% = 57 uM dopamine signal | potentiation, % (concentration not given with the values) | 360,000 compounds, 0.23% hits | AID 624464; in the data active = potentiation above about 50%; inconclusive = mostly about 30% to 49%
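PathHunter D2 cells, attached overnight at 37 deg C, received compound in DMSO plus dopamine at EC20 (50 nM final) for 90 min at 37 deg C. Beta-arrestin recruitment was read as luminescence after 1 h with detection reagent at ambient temperature.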
* marks the source's active call; other numbers are inactive results; ? = inconclusive; · = no result shown. A selection: hits, their analogues and other compounds. The true share with any hit is near 2.4%.

SMILES	D2 ag-1	B2AR arrestin	D2 ag-2	D2 PAM-1	D2 antag	D2 PAM-2
CCC(=O)Nc1nc2nc(-c3ccccc3)cc(=O)n2[nH]1	8.6	0.4%	-2.0	10.1	-16.0	-2.1
N#Cc1c(SCc2ccccc2)sc(C(=O)c2ccccc2)c1N	-2.2	-2.1%	-0.3	-12.2	65.0*	-1.5
CC1CCCCN1C(=O)NC12CC3CC(CC(C3)C1)C2 (stereo not drawn)	3.0	0.1%	-0.4	-1.4	33.7*	1.5
C=CCN(CC=C)CCOc1cccc2ccccc12	1.4	-0.4%	35.2*	-18.6	26.2	-14.2
Cc1ccc(N(C(C)C(=O)N2CCCC2)S(C)(=O)=O)cc1 (stereo not drawn)	-0.1	-0.2%	·	·	·	2.6
COc1ccccc1OCCC(=O)OCC(=O)Nc1ccc(Br)cc1	-3.9	-0.1%	-0.2	-23.6	90.7*	-8.7
COc1ccc(CC(=O)OCC(=O)NCc2ccco2)cc1	3.0	0.0%	0.2	-14.3	35.5*	-7.5
N#CC(C(=S)Nc1ccccc1)c1nc2ccccc2[nH]1 (stereo not drawn)	-6.5	1.78µM*	0.9	-3.3	0.4	-24.3
COc1ccc(S(=O)(=O)N(Cc2cccnc2)Cc2cc3ccccc3[nH]c2=O)cc1	2.7	0.4%	0.6	5.0	7.8	3.6
COc1cc(C(CCN2CCCC2)c2c(OC)cc(OC)c3ccc(=O)oc23)cc(OC)c1OC (stereo not drawn)	0.7	0.0%	0.4	-0.6	33.0*	-15.8
Oc1c(Br)cc(Br)cc1/C=N/Nc1ccc(Cl)nn1	-4.2	0.6%	0.7	-3.1	11.8	-5.8
COc1ccc(C2NC(=O)NC(C)=C2C(=O)OCc2ccccc2)cc1 (stereo not drawn)	8.2	-1.1%	-2.2	3.8	4.0	4.5
COc1ccc(C2NC(=O)c3n[nH]c(C)c32)c(OC)c1 (stereo not drawn)	2.4	0.1%	-1.2	4.7	-1.3	-1.4
CC(=O)c1ccccc1OCCOc1ccccc1C(C)=O	-6.3	-0.9%	0.2	0.6	-4.2	0.2
CCOC(=O)COn1c(-n2nc(C)cc2C)nc2ccccc2c1=O	-2.4	0.5%	-3.9	-7.9	32.8*	-3.3
COc1ccc(/C=C/C(=O)Nc2ccc3nc(N4CCCCC4)cc(C)c3c2)cc1OC	·	·	-0.4	-3.2	·	·
CC1CC(C)CN(CCCNC(=O)C2CCCN(c3ncnc4c3nc3n4CCCCC3)C2)C1 (stereo not drawn)	1.5	0.2%	-0.8	-14.9	33.7*	-18.0
O=C(O)C1CC(=O)N(Cc2cccs2)C1 (stereo not drawn)	0.1	-0.4%	-2.8	3.2	7.0	5.9
CN(C)CCCNC(=O)N1c2ccccc2C=Cc2ccccc21	-5.2	-0.1%	0.7	5.8	33.4*	-15.8
CC(=O)Nc1nnc(COc2ccccc2)s1	-2.7	0.1%	0.0	-2.7	3.3	-3.7
O=C1c2cccc3c(O)ccc(c23)C(=O)N1Cc1ccco1	11.9	-0.8%	61.1*	7.8	20.0	28.6
O=C(c1nc2ncccn2n1)N1CCN(c2ccc(F)cc2)CC1	-3.2	0.0%	0.6	30.6*	10.5	-11.4
CCc1ccccc1OCCCCN1CCCC1	-5.5	0.0%	1.9	-18.3	46.5*	-38.0
N#CC1=C(c2ccccc2)/C(=C/c2ccccc2)OC1=O	0.0	-0.4%	1.5	8.7	35.4*	-12.5
O=C(Cc1ccccc1)N1CCN(c2ncccn2)CC1	4.0	-0.4%	0.2	1.0	0.1	-1.0
COc1ccc(Cc2nc(-c3ccc(Br)cc3)no2)cc1	-1.2	-0.9%	-0.3	-10.0	31.2*	18.4
O=C(NCCCN1CCN(c2ccc(F)cc2)CC1)C1CCCN(c2ncnc3c2nc2n3CCCCC2)C1 (stereo not drawn)	-0.7	0.0%	-0.2	-4.7	25.7	-17.3
CC(C)CNc1ncnc2c1ncn2[C@H]1CN(Cc2ccncc2)C[C@@H](CO)O1	3.1	·	·	·	·	-2.3
O=C(CN1CCN(c2ccc(F)cc2)CC1)N1N=CCC1c1ccccc1 (stereo not drawn)	1.3	0.3%	0.3	2.2	36.3*	-18.7
